Data as given in article PMC5540273 (PLoS ONE, 2017).
pKd: −log10 of the molar value.

Tests used:
[1] = system: RPS6KA4(Kin.Dom.1-N-terminal)
[2] = system: T1, RSK1(Kin.Dom.2-C-terminal)
T1 construct: gene RPS6KA1

[3] = system: T2, RSK2(Kin.Dom.2-C-terminal)
T2 construct: gene RPS6KA3

[4] = system: T3, RSK4(Kin.Dom.1-N-terminal)
T3 construct: gene RPS6KA6
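Note: kd values determined as follow-up on hits from a single-replicate KINOMEscan panel screen.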

Compound: O=C(Nc1n[nH]c2cc(-c3ccsc3)ccc12)C1CC1 [SB-732932]
- pKd (PRKD1): < 5.00

Compound: CN1c2ccc(-c3ccc(C(N)=O)cc3)cc2-c2[nH]ncc2S1(=O)=O
- pKd (PRKD2): < 5.00

Compound: CC[C@@H]1CO[C@H](C(=O)Nc2ccccc2)CN1c1cc(-c2ccc3c(N)n[nH]c3c2)nc(NC)n1 [GSK2376236]
- pKd (PRKX): 6.89

Compound: CNc1nc(-c2ccc3c(N)n[nH]c3c2)cc(N2C[C@@H](C(=O)Nc3ccccc3)CC[C@H]2C)n1 [GSK2298859]
- pKd (PRKX): 7.19

Compound: Cc1ccc(NC(=O)Nc2ccc(Cl)c(C(F)(F)F)c2)cc1-c1ccc(C(=O)Nc2ccncc2)cc1 [GSK1398470]
- pKd (RAF1): 6.47

Compound: Cc1ccc(NC(=O)Nc2ccc(Cl)cc2)cc1-c1ccc(C(=O)Nc2ccncc2)cc1 [GSK1398472]
- pKd (RAF1): 6.46

Compound: Fc1ccc(-c2nn3cccc(F)c3c2-c2ccncc2)cc1 [GW475620]
- pKd (RET): < 5.00

Compound: CNCc1ccc2nc(NC(=O)c3ccc(C(C)(C)C)cc3)cn2c1
- pKd (RIOK2): < 5.00

Compound: Nc1cccc(-c2ccc3c(N)n[nH]c3c2)n1 [GSK2192730]
- pKd (RIOK3): 6.31

Compound: CC(C)c1cc(-c2ccc3c(N)n[nH]c3c2)nc(N)n1 [GSK2250882]
- pKd (RIOK3): 6.36

Compound: Nc1ncnc2occ(-c3ccc4c(c3)CCN4C(=O)Cc3cc(F)ccc3F)c12 [GSK2645446]
- pKd (RIPK1): 6.39

Compound: c1ccc(-c2ccnc3[nH]ccc23)cc1 [SB-693578]
- pKd (ROCK2): 6.28

Compound: Cc1nccc(-c2c(-c3ccc(F)cc3)ncn2CCCN2CCOCC2)n1.Cl [SB-282975]
- pKd [1]: < 5.00

Compound: O=C1NC(=O)C(c2ccc(Cl)cc2)=C1Nc1cccc(Cl)c1 [SB-317651]
- pKd [1]: < 5.00

Compound: NS(=O)(=O)c1cccc(N/C=C2\C(=O)Nc3ccc(S(=O)(=O)Cc4c(Cl)cccc4Cl)cc32)c1 [GSK398099]
- pKd [2]: < 5.00

Compound: Cn1cnc2c(N)ncnc21 [SKF-97623]
- pKd [2]: < 5.00

Compound: COc1ccc(Nc2nccc(N3CCC(NC(=O)C(C)c4ccc(Cl)cc4)CC3)n2)cc1 (stereo not shown) [GSK1379812]
- pKd [3]: < 5.00

Compound: O=C(Nc1n[nH]c2nc(-c3cccs3)c(Br)cc12)C1CC1 [SB-735297]
- pKd [4]: 5.42

Compound: Cn1cncc1C(=O)NC1CCN(c2ccnc(Nc3ccc(F)cc3)n2)C1 (stereo not shown) [GSK1379717]
- pKd (SRPK1): < 5.00
